Screens as filed in PubChem.
This is a sample that favours compounds with a hit; in the whole collection about 1.5% have one here.
RAD52 inh = RAD52 (human) annealing inhibition; inhibition, % at 18.7 µM; P43351; recombinant RAD52 DNA annealing, FRET fluorescence; 0.46% of 360,000 active;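 active = every replicate showing at least 50% inhibition; inconclusive = mean inhibition at least 50% but not in every replicate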
miR122 inh = blocks miR-122 activity in Huh7 sensor cells | 0.3% of 340,000 active | Huh7 miR-122 Renilla luciferase sensor, 48 h; neutral wells = 0, positive control = 100 | activation (reporter increase), % at 12.5 µM | AID 602342;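 active = mean replicate activation score at least 90 and every replicate individually at or above 90; inconclusive = only one of the two criteria met; inactive = neither criterion met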;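 note: higher luciferase means less miR-122 activity so hits act as miR-122 inhibitors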
AF4-AF9 inh = blocks AF4 peptide binding to human AF9 | 0.47% of 350,000 active | inhibition, % at 10 µM | AlphaScreen, biotin-AF4 peptide binding to FLAG-AF9 | P42568;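 active = every replicate reaching a set inhibition limit, whatever the replicate mean, cut at about 25% in these data; inconclusive = mean inhibition reaches that limit but some replicates miss it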;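 note: 0% = plate neutral control median and 100% = total signal loss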
NSD2 HMT inh = blocks human histone methyltransferase NSD2 | O96028 | NSD2 peptide methylation, AlphaScreen, 120 min | inhibition, % at 12.5 µM | 0.54% of 310,000 active | AID 743445; in the data active = inhibition above about 50%
Casp6 inh = caspase-6 (human) enzyme inhibition. P55212. purified caspase-6, Z-VEID-R110 cleavage fluorescence. inhibition, % at 12.5 µM. 0.53% of 350,000 active. AID 686996;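 active = mean inhibition across replicates at least about 35%, with every replicate also reaching that limit, limit read from the data; inconclusive = only one of the two criteria met; inactive = neither criterion met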;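 note: 0% = median of neutral control wells and 100% = no fluorescence left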
Target sequence (P55212 24-179 limits assumed): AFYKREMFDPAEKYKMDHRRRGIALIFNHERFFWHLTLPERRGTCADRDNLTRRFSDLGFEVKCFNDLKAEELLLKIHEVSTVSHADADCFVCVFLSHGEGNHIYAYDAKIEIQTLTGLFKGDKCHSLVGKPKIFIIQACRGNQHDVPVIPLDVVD
Target sequence (P55212 194-293 limits assumed): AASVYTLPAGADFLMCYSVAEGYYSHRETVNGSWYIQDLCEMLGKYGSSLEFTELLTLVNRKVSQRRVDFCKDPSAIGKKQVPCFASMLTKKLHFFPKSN
An asterisk follows results filed as active; ? = inconclusive; / = no result shown; ! = not confirmed by another sample; [ ] = dose if it differs, or a comment.

SMILES	RAD52 inh	miR122 inh	AF4-AF9 inh	NSD2 HMT inh	Casp6 inh
N#Cc1cccc(-c2ccc([C@@H]3[C@@H]4CN(S(=O)(=O)c5ccc(-c6ccccc6)cc5)C[C@H]3N4)cc2)c1	-7	/	-1	/	2
O=c1cc(-c2ccccc2)oc2cc(O)c(O)c(O)c12	-4	-10	-18	/	44*
COCOc1ccc(-c2cc(=O)c3c(OCOC)cc(OCOC)cc3o2)cc1	/	-1	/	/	/
C[C@@H]1CN([C@@H](C)CO)C(=O)c2cc(C#Cc3ccccc3F)cnc2O[C@@H]1CN(C)C(=O)C1CCCCC1	-1	-14[16.7 µM]	2	/	1
O=C(NC[C@H]1CC[C@H]2[C@H](CN2Cc2cccc(Cl)c2)O1)C1CCC1	67*	/	-3	/	1
CO[C@@H]1CN(C)C(=O)c2cc(NC(=O)Nc3c(C)noc3C)ccc2OC[C@H](C)N(C)C[C@@H]1C	-4	/	-2	/	1
Cc1ccc(C(=O)NCC(c2ccco2)N2CCc3ccccc3C2)cc1 (configuration not stated)	-30	/	0	3	14
COc1ccc2c3c([nH]c2c1)[C@H](CO)N(Cc1nccs1)CC31CCN(Cc2cncnc2)CC1	39	/	1	/	/
CCCNC(=O)[C@@H]1[C@@H](CO)[C@@H]2Cn3c(ccc(-c4ccccc4F)c3=O)[C@@H]2N1CC1CC1	12	/	-1	/	1
CC(C)(C)c1ccc(C(=O)N2CCNCC2)cc1	/	-17	/	-3	/
O=c1cc(-c2ccc(O)cc2)oc2c1ccc1ccccc12	-9	/	0	-2	2
C/C(CC(=O)Nc1ccccn1)=N\NC(=O)c1ccccc1O	-15	262*	0	/	4
CN1C(=O)CCS(=O)(=O)C1c1ccc(Cl)c(Cl)c1 (configuration not stated)	-1	/	-1	0	57*
CC(C)NC(=O)N[C@H]1C[C@@H]2O[C@@H](CO)CC[C@@H]2O[C@@H]1CCc1ccc(-c2ccccc2F)cc1	20	/	33*	/	1
Cc1noc(C)c1S(=O)(=O)N(C)C[C@@H]1OCCCC[C@H](C)Oc2ccc(NS(=O)(=O)c3ccc(F)cc3)cc2C(=O)N([C@@H](C)CO)C[C@H]1C	/	-4[16.7 µM]	/	/	/
CC1(C)COC(/C=C/c2cccc([N+](=O)[O-])c2)=N1	-14	/	0	-4	46*
CC(=O)c1ccc(NS(=O)(=O)c2c(C)cc(C)cc2C)cc1	-15	152*	-4	-5	-5
O=C(O)CNS(=O)(=O)c1ccc2c3c(cccc13)C(=O)N2	-14	6	2	5	32
N#C[C@@H]1[C@@H](c2ccccc2-c2ccccc2)[C@@H](CO)N1C(=O)NC1CCCCC1	1	/	-1	/	0
CN1C(=O)c2cc(NC(=O)Cc3ccccc3)ccc2OC[C@H]2O[C@H](CC(=O)NCC3CC3)CC[C@@H]21	-6	42[16.7 µM]	-2	/	2
COc1ccc(NC(=O)Nc2ccc3c(c2)C(=O)N([C@H](C)CO)C[C@H](C)[C@@H](CN(C)C(=O)Nc2ccccc2)OCCCC[C@@H](C)O3)cc1	15	3[16.7 µM]	-7	/	-4
O=C1c2ccccc2C(=O)c2c(Nc3ccc(CCO)cc3)ccc(O)c21	-12	0	50*	13	1
C[C@@H]1CN([C@H](C)CO)C(=O)c2cc(NC(=O)Nc3cccc4ccccc34)ccc2O[C@@H](C)CCCCO[C@H]1CN(C)Cc1ccc2c(c1)OCO2	/	-17[16.7 µM]	/	/	/
COc1ccc(N=Nc2cc(OC)c(N)cc2OC)cc1	-8	-2	32*	23	1
CCCC(=O)NC(c1cccc([N+](=O)[O-])c1)c1ccc2cccnc2c1O (configuration not stated)	-31	-12	34*	3	-6
SMILES	RAD52 inh	miR122 inh	AF4-AF9 inh	NSD2 HMT inh	Casp6 inh
O=S(=O)(Nc1ccccc1)c1ccc2c(c1)CCO2	-9	30	48*	0	2
O=C(/C=C/c1ccco1)NC(=S)Nc1ccc(N2CCOCC2)c(Cl)c1	/	104*	/	2	/
COc1cccc(-c2ccc(C3[C@H]4CNC[C@@H]3N4C(=O)Nc3ccccc3Cl)cc2)c1 (some centres not stated)	51*!	/	-3	/	3
O=C1OC(c2ccccc2)=N/C1=C\C=C\c1ccccc1[N+](=O)[O-]	-24	/	0	-1	5
C[C@@H]1CN([C@H](C)CO)C(=O)c2cc(NS(=O)(=O)c3ccccc3)ccc2O[C@@H](C)CCCCO[C@H]1CN(C)Cc1ccc(C(F)(F)F)cc1	11	-9[16.7 µM]	5	/	-1
O=C(c1ccccc1)c1cccc(C(=O)c2ccccc2)c1	/	-1	/	-6	/
C=C(C)C(=O)Nc1cccc(C2=NOC3(C2)C[C@H](C(N)=O)N(C(=O)/C=C/C)C3)c1 (some centres not stated)	2	2	-26	/	53*
C/C=C/c1ccc([C@@H]2[C@@H](CO)N(C(=O)C3CCCC3)C23CN(C(=O)NC(C)C)C3)cc1	-15	/	1	/	0
COc1ccc(NC(=O)Nc2ccc3c(c2)CC(=O)N([C@@H](C)CO)C[C@@H](C)[C@H](CN(C)Cc2ccc(-c4ccccc4)cc2)O3)cc1	58*	-5[16.7 µM]	1	/	2
COc1cc(CN(C)C(=O)C(=O)c2c[nH]c3ccccc23)ccc1O	1	146*	-2	4	2
Oc1ccc(/C=N/n2c(-c3ccccc3)n[nH]c2=S)cc1Br	-24	3	-8	4	52*
CCCn1nc([N+](=O)[O-])c(C(C#N)c2nc3ccccc3s2)c(Cl)c1=O (configuration not stated)	/	-9	/	52*	/
O=C1NC[C@H](CCCCN2CCN(CCc3ccccc3)C(=O)C2=O)N(CCc2ccc(O)cc2)C1=O	-9	/	1	/	-1
CCc1cccc(NC(=O)Cn2cc3c(n2)CCCC3)c1	-3	/	-6	/	1
Cc1ccc(NC(=S)Nc2cccc3cnccc23)cc1C	-19	-12	3	21	3
COc1ccc(CNC(=S)Nc2ccc3nc(N4CCN(C)CC4)cc(C)c3c2)cc1	47	17	26*	/	-21
CCOC(=O)C1CCCN(S(=O)(=O)c2nc3nc(C)cc(C)n3n2)C1 (configuration not stated)	-3	/	-1	1	37*
COc1ccc(N2C(=O)[C@@H]3[C@H](C2=O)[C@H]2c4ccccc4C=CN2[C@@H]3C(C)=O)cc1	-33	2	-1	14	84*
O=C(Nc1ccc(S(=O)(=O)Nc2ncccn2)cc1)c1ccc(S(=O)(=O)N2CCCC2)cc1	-98	0	-3	3	1
COc1ccc2c3c(n(C)c2c1)[C@H](CO)N(C(=O)Cc1ccccn1)CC31CN(CC2CCCCC2)C1	13	/	26*	/	0
C[C@H]1CN([C@@H](C)CO)C(=O)c2cc(NC(=O)CCCN(C)C)ccc2O[C@@H]1CN(C)Cc1ccc(Cl)c(Cl)c1	41	-7[16.7 µM]	1	/	-1
